Out of some 6,200 compounds screened, about 2,900 (47%) were called active. Rule as the data show it: active = inhibition above about 50%; inactive = the rest. So high a share suggests a set chosen from earlier hits. The list shows a part of the results.
experiment: Mycobacterium tuberculosis growth inhibition, primary screen (AID 1259343); details: inhibition: at 10 µM, hits give high values; outcome: 10 uM

Row | SMILES | inhibition
1 | COc1cccc(COc2coc(CN3CCCN(S(=O)(=O)c4ccc(OC(F)(F)F)cc4)CC3)cc2=O)c1 | 10.6% (inactive)
2 | COc1ccc(Cn2c(C3CCCCC3)nc3oc4ccccc4c(=O)c3c2=O)cc1 | -20.8% (inactive)
3 | O=C(Nc1ccc(-c2ccco2)cc1)C1CCCN(Cc2cccc3c2OCO3)C1 (stereo not drawn) | 85% (active)
4 | Cc1cc(NC(=O)Cn2cnc3c(nnn3-c3cccc(F)c3)c2=O)no1 | 87.4% (active)
5 | Fc1ccc(-c2nnc(SCc3cc(Cl)c4c(c3)OCCO4)o2)cc1 | 95.4% (active)
6 | S=c1[nH]nc(SCc2c(Cl)cccc2Cl)s1 | 23.4% (inactive)
7 | OCC1(CCCc2ccccc2)CCN(Cc2cc(Cl)ccc2O)CC1 | 38.5% (inactive)
8 | N#CC1=C(NC(=O)c2ccc(COc3ccc(Cl)cc3)cc2)CCC1 | 82.1% (active)
9 | Cc1cc(N)n(-c2cc(C(F)(F)F)ccc2Cl)n1 | 0.14% (inactive)
10 | CCc1cc(=O)[nH]c(-n2nc(C)cc2NC(=O)c2cccc3ccccc23)n1 | 13.9% (inactive)
11 | N#CC1(C(=O)Nc2nc(-c3ccc(Cl)s3)cs2)CCCC1 | 89.1% (active)
12 | CCc1ccc(CN(C)Cc2nc(Cc3ccccc3F)no2)cc1 | 71% (active)
13 | Cc1cc(=O)[nH]c(-n2nc(C)cc2NC(=O)c2ccc(C(F)(F)F)cc2)n1 | 98.6% (active)
14 | O=C(Cc1csc(COc2ccc(Cl)cc2)n1)NC12CC3CC(CC(C3)C1)C2 | 49.5% (inactive)
15 | C[C@@H]1[C@H]2C[C@@H](C[C@H]1NC(=O)c1ccc(Nc3cccc(C(F)(F)F)c3)nc1)C2(C)C | 6.48% (inactive)
16 | COc1ccc2c(c1)CC(c1nc(Cc3ccc(F)cc3)no1)CO2 (stereo not drawn) | 63.1% (active)
17 | COC(=O)c1cnc(Nc2nc(C(N)Cc3ccc(Cl)cc3)cs2)nc1C(F)(F)F (stereo not drawn) | 85.1% (active)
18 | CC1Cc2ccccc2N1CCNC(=O)c1cc(Cl)ccc1F (stereo not drawn) | 8.76% (inactive)
19 | CC(C)(C)OC(=O)Nc1ccc(Nc2cc(-c3ccc(F)c(F)c3)ncn2)cc1 | 16.4% (inactive)
20 | O=C(O)c1cccc2cccc(-c3cccc4cccc(C(=O)O)c34)c12 | 37% (inactive)
21 | CN(Cc1ccc(F)cc1F)C(=O)NCc1cccc(C(F)(F)F)c1 | 91% (active)
22 | CC(O)c1cnc(-c2ccc(Br)cc2)s1 (stereo not drawn) | 35.9% (inactive)
23 | Cc1cc(C)c2c(=O)[nH]c(SCc3nnc(-c4ccc(Cl)cc4)o3)nc2n1 | -6.74% (inactive)
24 | COc1ccc(CC2CCN(C(=O)Nc3cccc(F)c3)CC2)cc1 | 74.8% (active)
25 | O=C1OCC(CO)(CO)N=C1NNc1ccc(Cl)c(Cl)c1 | 87.5% (active)
26 | O=C(NCC1CC1)c1csc(N2CCN(Cc3ccc(Cl)cc3)C2=O)n1 | 33.3% (inactive)

Row | SMILES | inhibition
27 | CNC(=O)NC(=O)C(C)Sc1nnc(Nc2ccc(C)cc2)s1 (stereo not drawn) | 54.2% (active)
28 | CCCNC(=O)CSc1nc2ccccc2o1 | -21.7% (inactive)
29 | COC(=O)C(C)Sc1nc2c(c(=O)n(C)c(=O)n2C)n1CCC(C)C (stereo not drawn) | 26.7% (inactive)
30 | N#CC(=Cc1ccncc1)c1nnc2n1CCCCC2 | -11% (inactive)
31 | Cc1cc(CNC(=O)CS(=O)(=O)Cc2cccc(Cl)c2)ccc1F | 15.5% (inactive)
32 | CCC(O)c1ccc(OCCCC(C)(C)C#N)cc1 (stereo not drawn) | 90.6% (active)
33 | O=S(=O)(Nc1ccccc1Br)c1ccc(Br)s1 | 83.3% (active)
34 | Cc1cc(OCC2CN(C(=O)COc3ccccc3C)CCO2)ccc1Cl (stereo not drawn) | 50.9% (active)
35 | Nc1ccc(-c2ccc(-c3nc(CCCc4ccccc4)no3)cn2)cn1 | 59.3% (active)
36 | CC(C)(C)C(=O)NC(=S)NCCc1ccccc1 | 58.1% (active)
37 | CC1CCc2nc(NC(=O)Cc3c(F)cccc3Cl)sc2C1 (stereo not drawn) | 59.4% (active)
38 | C=CCNC(=S)NN=C1CCCCc2ccccc21 | -17.9% (inactive)
39 | CC(C)Cc1nnc(C(C)Sc2nc3ncc(Cl)cc3[nH]2)o1 (stereo not drawn) | -8.41% (inactive)
40 | NC(=O)C1CCN(C(=O)CCc2ccsc2)CC1 | 90.9% (active)
41 | O=C(CSc1nnc(CCn2ccc(=O)[nH]c2=O)o1)N1CCc2ccccc2C1 | 4.33% (inactive)
42 | CCCn1cc(NC(=O)c2cc(-c3ccccc3)on2)cn1 | 85.3% (active)
43 | O=c1c(Cl)c(N2CCN(c3ccccc3)CC2)cnn1Cc1ccccc1Cl | 17.9% (inactive)
44 | O=S(=O)(Nc1nc2ccccc2s1)c1ccc(Cl)s1 | 93.7% (active)
45 | Clc1ccc(CNCc2cn[nH]c2-c2ccc(-c3ccccc3)cc2)s1 | 74.1% (active)
46 | CC(C)N(C(=O)/C=C/c1c(Cl)cccc1Cl)C(C)C | 47.8% (inactive)
47 | CC(=NNc1nc(C)cs1)c1ccc(Cl)cc1 | 0.03% (inactive)
48 | O=C(CCNc1ccc(Cc2ccncc2)cc1)c1ccc2c(c1)OCO2 | 84.6% (active)
49 | O=C(Nc1nc(-c2ccc(Br)s2)cs1)c1ccc(Br)s1 | 81.8% (active)
50 | C/C(=C\c1cc(Cl)ccc1O)CN1CCN(c2ncc(F)cn2)CC1 | 37.7% (inactive)
51 | N#CC(O[C@@H]1O[C@H](CO[C@@H]2O[C@H](CO)[C@@H](O)[C@H](O)[C@H]2O)[C@@H](O)[C@H](O)[C@H]1O)c1ccccc1 (stereo partly drawn) | -0.91% (inactive)
52 | CC(C)C(=O)N1CCC(NC(=O)c2cc(C3CC3)on2)CC1 | -6.02% (inactive)

Row | SMILES | inhibition
53 | COC(=O)c1cnc(Nc2nc(C(N)c3ccccc3Cl)cs2)nc1C(F)(F)F (stereo not drawn) | 94% (active)
54 | Cc1ccc(-n2c(-c3ccc(Cl)cc3)cc(C(=O)N3CCN(c4cccc(Cl)c4)CC3)c2C)cc1 | 33.6% (inactive)
55 | Cc1ccsc1C=NNc1ncnc2sc(C)c(C)c12 | 66.9% (active)
56 | CC(=O)/C(=N/Nc1ccc(C)cc1)N1CCOCC1 | 94.7% (active)
57 | O=S(=O)(c1cc(Br)ccc1Br)N1CCC1c1ccccc1 (stereo not drawn) | 77.1% (active)
58 | CC(C(N)=O)N1CCC(c2nc3cc(Cl)ccc3s2)CC1 (stereo not drawn) | 38% (inactive)
59 | N#CC(C#N)=NNc1ccc(SC(F)F)cc1 | 82.4% (active)
60 | CC(C)(C)CC(C)(C)c1ccc(O)c(Cc2ccc(Cl)cc2Cl)c1 | 72.6% (active)
61 | COc1ccc(/C=C/C(=O)NNC(=O)COc2ccc(C)cc2)cc1 | 95.6% (active)
62 | O=C1NC(=S)NC(=O)C1=Cc1ccc(OCc2ccc(Cl)cc2)cc1 | 97.1% (active)
63 | Cc1[nH]n(-c2cccc(Cl)c2)c(=O)c1C=NCCc1ccccc1 | 72.9% (active)
64 | CCCn1nnnc1NCc1cccn1C | 1.45% (inactive)
65 | CC(=O)N1CCN(CC(=O)Nc2nc3ccc(F)cc3s2)CC1 | 15.5% (inactive)
66 | OC(c1cn2cc(-c3ccc(F)cc3)nc2s1)(C(F)(F)F)C(F)(F)F | 15.3% (inactive)
67 | CCCCNC(=S)NNc1ncnc2sc(C)c(C)c12 | 65.6% (active)
68 | COc1ccc(-c2cc(C(=O)O)n3nc(-c4ccc(Cl)cc4)cc3n2)cc1 | 41.5% (inactive)
69 | Clc1ccc(C2CC(c3ccc(Cl)cc3)n3nnnc3N2)cc1 (stereo not drawn) | 66.5% (active)
70 | O=P(NCc1ccccc1)(Oc1ccccc1)Oc1ccccc1 | 81.5% (active)
71 | Clc1ccc(N=C2SCCN2C2CCCCC2)cc1 | 90.5% (active)
72 | CCN=c1scc(C)n1N=Cc1ccc(Br)cc1 | 10.9% (inactive)
73 | COCCn1c(=S)[nH]c2sc3c(c2c1=O)CCC(C)C3 (stereo not drawn) | -21.7% (inactive)
74 | COc1ccc(OCCOc2ccc(C)cc2)cc1 | inactive
75 | NC(=S)COc1ccccc1 | 65.4% (active)
76 | CCOC(C)c1nc(CSc2ncnc3c2cnn3C)cs1 (stereo not drawn) | 40% (inactive)
77 | O=C(c1ccc2c(c1)CCO2)N1CCOC(c2ccc(Cl)c(Cl)c2)C1 (stereo not drawn) | 7.26% (inactive)
78 | C1=C(CCNc2nncc(-c3ccccc3)n2)CCCC1 | 61.1% (active)

Row | SMILES | inhibition
79 | Cc1nc(-n2nc(-c3cccs3)cc2N)[nH]c(=O)c1C | 92.4% (active)
80 | Oc1ccc(C=NNC(=S)NCC2CCCO2)c(O)c1 (stereo not drawn) | 101% (active)
81 | O=C1CSC2=NCN(c3ccc(I)cc3)CN12 | 63.4% (active)
82 | CC(C)(C)c1ncc(CNc2ccc(OCC(F)(F)F)nc2)s1 | 76.1% (active)
83 | Cc1ccc(Cn2ncc3cc(Br)cnc32)cc1 | 97% (active)
84 | CCN=c1scc(-c2ccc(C)c(C)c2)n1N=Cc1cccnc1 | -8.38% (inactive)
85 | CNC(=O)C1CCN(C(=O)COc2ccc(Oc3ccc(C)cc3)cc2)CC1 | -12.7% (inactive)
86 | O=c1cc(CN2CCc3ccccc32)occ1OCc1ccc(Cl)cc1 | 1.87% (inactive)
87 | Cc1nc(C)c(Cc2ccccc2Cl)c(N2CCN(C(=O)c3cccc(Br)c3)CC2)n1 | 29.3% (inactive)
88 | CC(C)Oc1ccc(-c2cc(C(=O)NN=Cc3cccs3)[nH]n2)cc1 | 68.8% (active)
89 | Cc1oc(-c2ccc(C(F)(F)F)cc2)nc1CN(C)CC1COc2ccccc2O1 (stereo not drawn) | 53.7% (active)
90 | c1ccc(Nc2ccc(OCc3nn[nH]n3)cc2)cc1 | 10.5% (inactive)
91 | CC(C)OC(=O)c1cn(-c2ccc(F)cc2)c(=O)c2ccccc12 | 80.8% (active)
92 | CCCc1cc(=O)oc2cc(O)ccc12 | 55.5% (active)
93 | Cc1ccc(C(=O)Nc2ccc(CN3CCN(C)CC3)c(C(F)(F)F)c2)cc1C#Cc1cnc2cccnn12 | 62.5% (active)
94 | CC(=O)NS(=O)(=O)c1ccc(N)cc1 | 60.2% (active)
95 | O=C(NCC1CCCCO1)c1coc(COc2cccc(C(F)(F)F)c2)n1 (stereo not drawn) | 0.47% (inactive)
96 | COc1ccc(COc2ccc(N(C)C(N)=O)cc2)c(Cl)c1 | 15.9% (inactive)
97 | COCc1ccc(CN2CCC(C(=O)Nc3ccc(Oc4ccccc4F)cc3)CC2)o1 | inactive
98 | CCOc1ccc(OCCOc2ccccc2[N+](=O)[O-])cc1 | 97.3% (active)
99 | Fc1ccc(C2=CC(c3ccc4c(c3)OCO4)n3nc(C(F)(F)F)nc3N2)cc1 (stereo not drawn) | 74.3% (active)
100 | O=C(Nc1ccc(Cl)c(Cl)c1)N(Cc1ccc(O)cc1)C1CC1 | 27.8% (inactive)
101 | CN=c1scc(-c2cc(Cl)ccc2Cl)n1N=Cc1ccc(O)cc1O | 65.9% (active)
102 | Cc1ccc(CC2CCCN(c3cn[nH]c(=O)c3Cl)C2)cc1 (stereo not drawn) | 41.4% (inactive)
103 | Nc1c(S(=O)(=O)c2ccccc2)c2nc3ccccc3nc2n1-c1cccc(S(N)(=O)=O)c1 | 19.5% (inactive)

Source: PubChem BioAssay AID1259343 (VanderVen Lab, College of Veterinary Medicine, Cornell …, 2017)
